For 15 molecules, Potency, max response and outcome results are on record in PubChem BioAssay (NCATS).

In experiment [1] the test system is PC26. Description: qHTS profiling for inhibitors of Plasmodium falciparum proliferation (AID 504749). The settings on record: P. falciparum in erythrocytes, SYBR Green DNA, 72 h; series mostly up to 28.7 µM. In a few lines: (§1)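 Readout was DNA-dye fluorescence from lysed cultures, ex 485/em 535 nm. Parasitized red cells had grown 72 h with compound; data scaled between 0.29 uM artemisinin and DMSO wells and corrected using vehicle-only plates.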

Experiment [2] concerns PC49. The experiment is described as above. The settings on record: P. falciparum in erythrocytes, SYBR Green DNA, 72 h; series mostly up to 28.7 µM. In a few lines: as §1
The subject of experiment [3] is SC27B. Described as above. The settings on record: P. falciparum in erythrocytes, SYBR Green DNA, 72 h; series mostly up to 28.7 µM. In a few lines: as §1
The test system of experiment [4] is TAB109. The experiment is described as above. The settings on record: P. falciparum in erythrocytes, SYBR Green DNA, 72 h; series mostly up to 28.7 µM. In a few lines:
as §1

Experiment [5] has as its system TAB113. The description is as above. The settings on record: P. falciparum in erythrocytes, SYBR Green DNA, 72 h; series mostly up to 28.7 µM. In a few lines: as §1
The subject of experiment [6] is TAB165. Described as above. The settings on record: P. falciparum in erythrocytes, SYBR Green DNA, 72 h; series mostly up to 28.7 µM. An outline of the steps: as §1
For experiment [7], the system named is W2. Described as above. The settings on record: P. falciparum in erythrocytes, SYBR Green DNA, 72 h; series mostly up to 28.7 µM. In a few lines: as §1
The subject of experiment [8] is CRL-7250. Description: Cytotoxic Profiling of Annotated Libraries Using Quantitative High-Throughput Screening (AID 1296008). For max response: % is set by controls: 0 for no effect and ±100 for the full control effect. The settings on record: Five cell lines viability, CellTiter-Glo ATP luminescence, 48-72 h; max response: active compounds read low. In a few lines: (§2)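 Cells exposed to compounds for 48 or 72 hr at 37 degrees Celsius. Viability read as ATP-coupled luminescence with CellTiter-Glo after 10 min at room temperature.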
On the technique in general: ATP-based viability assays read luminescence as a measure of living cells.

The subject of experiment [9] is HEK293. Described as above. The settings on record: Five cell lines viability, CellTiter-Glo ATP luminescence, 48-72 h; max response: active compounds read low. In a few lines:
as §2

Experiment [10] has as its system HaCat. The experiment is described as above. The settings on record: Five cell lines viability, CellTiter-Glo ATP luminescence, 48-72 h; max response: active compounds read low. An outline of the steps:
as §2

Molecules are shown by their SMILES. Values joined by “and” are separate entries in the source; they are usually repeats but may differ in a detail not shown here. Equal entries are not always repeated. Records with an inconclusive call do not appear. More than one record can exist for a structure, and the calls need not agree. A number with no mark means an inactive call. Active and inactive are the calls of the source. Calls come from the whole dose curve; as a rule, active = well fitted inhibition curve with a large enough effect; inconclusive = small, poorly fitted or top-dose-only effect; inactive = flat fitted curve, though single readings scatter. Non-standard residues stand in square brackets, D forms with d. Residues, ends and D or L forms follow the SMILES beside them. *: point of attachment. Sta = CC(C)C[C@H](N)[C@@H](O)CC(=O)O; Isovaleryl = CC(C)CC(=O)*
Note: nearly all actives have a fitted effect of over 60% in size.
Potency is the fitted concentration of half-maximal effect.

Turning to `CNC[C@H](O)c1ccc(O)c(O)c1`, the Potency entry in [1], in experiment [2], in experiment [3], in [4], in experiment [5] and in experiment [6] was “inactive” in each case. Moreover, in experiment [7], the Potency result was “inactive”. Also, the max response in experiment [8] was -3.3% and -3.53%; in [9], -3.32%; in experiment [10], -1.14% and -13.4%. Also, in experiment [9], the molecule was classed as inactive.
Take `COC1=C(OC)C(=O)C(CCCCCCCCCCO)=C(C)C1=O`: the Potency entry in experiment [1], in [2], in experiment [3] and in experiment [4] was “inactive” in each case. Besides, the max response in experiment [8] is -2.47%; in experiment [10], -8.33%. Also, the result in [8] and in [10] was inactive. In addition, the Potency in [9] is 23.7 µM (active).
In the case of `O=C(NC(Cc1cc(=O)[nH]c2ccccc12)C(=O)O)c1ccc(Cl)cc1` (stereo unspecified), the Potency entry in [1], in experiment [2], in experiment [3], in [4], in [5] and in experiment [6] was “inactive” in each case. In addition, the Potency result in experiment [7] was “inactive”. The max response in experiment [8] was -2.81%; in [9], -6.76% and -6.81%; in experiment [10], -8.32%. In addition, the outcome in experiment [8] and in [10] was inactive.
For `Clc1ccc(C(Cn2ccnc2)OCc2ccc(Sc3ccccc3)cc2)c(Cl)c1` (stereo unspecified), in experiment [8], the max response is -3.19%. Also, the result in experiment [8], in [9] and in [10] was inactive. Also, the Potency in experiment [9] is 26.4 µM (active).
As to `Cc1c(C(=O)NN2CCCCC2)nn(-c2ccc(Cl)cc2Cl)c1-c1ccc(Cl)cc1`, the Potency is 16.9 µM (active) in [1]; 10 µM (active) in experiment [3]; 10 µM (active) in experiment [6]; 6.75 µM (active) in experiment [7]; 26.4 µM (active) in experiment [9]. Also, the max response in [8] is -1.95%. The outcome in [8] and in experiment [10] was inactive.
Turning to `Cc1nc(-c2ccc(OCC(C)C)c(C#N)c2)sc1C(=O)O`, the max response in [8] is 2.28%; in experiment [9], -1.16% and -8.21%; in experiment [10], 0.712%. Besides, the outcome in experiment [8] and in [10] was inactive.
As for `O=C(NCC1CCCCN1)c1cc(OCC(F)(F)F)ccc1OCC(F)(F)F` (stereo unspecified), the max response in experiment [8] was -77.3%; in experiment [9], -82.7%; in [10] it was -9.94% and -10.2%. The molecule was classed as inactive in experiment [8].
On to `Cn1c(NCCN(CCO)CCCc2ccc([N+](=O)[O-])cc2)cc(=O)n(C)c1=O`, for which the Potency result in [1], in experiment [2], in experiment [3], in experiment [4], in [5] and in experiment [6] was “inactive” each time. The max response in experiment [8] was -8.35%; in experiment [10], 0.714%. Also, the molecule was called inactive in experiment [8], in experiment [9] and in [10].
Regarding `Cc1cccc(CN2CCN(C(c3ccccc3)c3ccc(Cl)cc3)CC2)c1` (stereo unspecified), the max response in [8] was -2.17%. Besides, the molecule was called inactive in experiment [8] and in [10].
As for `Cc1ccc(C)c(OCCCC(C)(C)C(=O)O)c1`, the Potency entry in experiment [1], in experiment [2], in experiment [3], in experiment [4], in [5] and in experiment [6] was “inactive” throughout. In addition, in [7], the Potency entry was “inactive”. Besides, the max response was -2.44% in experiment [8]; 4.9% and 0.17% in experiment [9]; 3.97% in experiment [10]. The outcome in experiment [8] and in experiment [10] was inactive.
Take `Cc1ncc([N+](=O)[O-])n1CC(C)O` (stereo unspecified): the Potency result in experiment [1], in experiment [2], in experiment [3], in experiment [4], in [5] and in [6] was “inactive” throughout. For the same molecule, the Potency result in [7] was “inactive”. In addition, the max response in [8] was -19.5%; in [9], 3.63%; in experiment [10] it was -8.77%. Besides, the call in experiment [8], in [9] and in experiment [10] was inactive.
Consider `Cc1cc2cc3c(C)cc(=O)oc3c(C)c2o1`, for which the Potency result in experiment [1], in [2], in experiment [3], in experiment [4], in [5] and in experiment [6] was “inactive” each time. Further, the Potency entry in experiment [7] is “inactive”. Further, the max response was 4.53% and -2.29% in [8]; -0.492% in experiment [9]; -8.67% in experiment [10]. For the same molecule, the molecule was called inactive in [9] and in experiment [10].
Turning to `CCC[C@@H]1C[C@@H](C(=O)N[C@@H]([C@H]2O[C@H](SC)[C@H](O)[C@@H](O)[C@H]2O)[C@@H](C)O)N(C)C1`, the Potency result in experiment [2] and in experiment [5] was “inactive” each time. In addition, the Potency in experiment [7] was 0.338 µM (active). Moreover, the max response is -16.2% in [8]; -5.82% and -16.1% in experiment [9]; -11.9% and -14% in experiment [10]. Moreover, the outcome in experiment [8] was inactive.
On to `CC(C)CC(=O)N[C@H](C(=O)N[C@H](C(=O)N[C@@H](CC(C)C)[C@@H](O)CC(=O)N[C@@H](C)C(=O)N[C@@H](CC(C)C)[C@@H](O)CC(=O)O)C(C)C)C(C)C` (Isovaleryl-VV[Sta]A[Sta]-OH), for which the max response in experiment [8] was 0.655%; in [9] it was -5.42%.
In the case of `CC1(C)CCC(C)(C)c2cc(NC(=O)c3ccc(C(=O)O)cc3)ccc21`, the Potency entry in experiment [1], in [2], in experiment [3], in [4], in experiment [5] and in [6] was “inactive” in each case. Moreover, in experiment [7], the Potency result is “inactive”. For the same molecule, the max response in experiment [8] is 0.132%; in [9], 2.4%; in experiment [10] it was -6.69%. In addition, the molecule was called inactive in [9] and in experiment [10].
